Compound activity from PubChem.
In the library only some 2.3% were active in any assay of this set; here they are far more common.
AmpC inh detg: inhibitors of E. coli AmpC beta-lactamase with detergent; actives 0.041% (n = 370,000); AmpC hydrolysis of nitrocefin, absorbance 480 nm, 0.01% Triton; AID 485294; Potency, µM (doses to about 114 µM), inactives show at the highest dose activity change, negative = inhibition, usual class: inhibitors; P00811;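 note: 0% = no-compound wells and -100% = no-enzyme wells; nearly all actives have a fitted effect of over 25% in size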
Target sequence (P00811 whole entry, looked up): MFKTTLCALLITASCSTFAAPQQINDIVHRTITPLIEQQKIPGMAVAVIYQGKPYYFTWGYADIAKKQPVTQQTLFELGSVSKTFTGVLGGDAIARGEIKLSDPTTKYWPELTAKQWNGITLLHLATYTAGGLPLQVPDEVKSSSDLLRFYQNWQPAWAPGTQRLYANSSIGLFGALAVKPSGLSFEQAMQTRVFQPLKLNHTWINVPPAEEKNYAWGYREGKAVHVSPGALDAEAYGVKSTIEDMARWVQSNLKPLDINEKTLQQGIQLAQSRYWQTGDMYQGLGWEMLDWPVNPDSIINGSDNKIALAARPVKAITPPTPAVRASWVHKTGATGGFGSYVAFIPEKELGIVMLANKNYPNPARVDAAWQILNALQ
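20 mM phosphate pH 7.0 + 0.01% (detergent screen) or 0.0001% Triton X-100; 5.3 nM AmpC reagent; cpd preinc 15 min RT; nitrocefin (800 uM stock) to start; A480 q20 s × 4 min; Activity was normalised to no-enzyme and no-compound control wells.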
AMA1 RON2 block: disrupts binding of P. falciparum AMA1 to RON2. AlphaScreen AMA1-biotinylated RON2 peptide binding. Potency, µM (highest dose often 58.2 µM), inactives show top-dose activity change, negative = inhibition, usual class: inhibitors. actives 0.2% (n = 360,000);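 note: 0% = vehicle wells and -100% = peptide control; nearly all actives have a fitted effect of over 45% in size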
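AMA1 (3D7) with his tag at 25 nM final met compounds first, then biotinylated RON2 peptide at 25 nM; detection used donor plus acceptor beads, 10 µg/mL apiece, read by AlphaScreen after 30 min at room temperature.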
Lassa entry inh: blocks Lassa virus binding to or entry into cells. Lassa virus pseudotype entry inhibition, cell reporter. Potency, µM (highest dose often 37.9 µM), without a hit: at the top dose activity change, negative = inhibition, most hits filed as inhibitors. actives 1.2% (n = 300,000). AID 540256; calls by dose curve; tested in HEK293 cells; note: nearly all actives have a fitted effect of over 50% in size
AmpC no deterg: AmpC beta-lactamase inhibition without detergent; Potency, µM (titrated, usually from 57.1 µM), inactives show at the highest dose activity change, negative = inhibition, usual class: inhibitors; AID 485341; AmpC nitrocefin hydrolysis, absorbance 480 nm, 0.0001% Triton; actives 0.52% (n = 330,000); P00811;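 note: plate controls were no compound for no effect and no enzyme for full effect; nearly all actives have a fitted effect of over 20% in size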
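AmpC (5.3 nM in the dispensed reagent) in 20 mM phosphate pH 7.0 with 0.01% (detergent screen) or 0.0001% Triton X-100 was preincubated with compounds for 15 min at room temperature. Nitrocefin was then added from an 800 uM solution, and hydrolysis was followed at 480 nm.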
Marburg entry inh: Marburg virus entry inhibition | actives 1.8% (n = 300,000) | Marburg virus pseudotyped entry inhibition, cell reporter | Potency, µM (top dose mostly 37.8 µM), without a hit: at the highest dose activity change, negative = inhibition, most hits filed as inhibitors; calls by dose curve; tested in HEK293 cells
The depositor's hits bear a star; i = inactive; ? = inconclusive; / = no result shown; [ ] = remark or other dose. Unless noted, calls come from the whole dose curve; as a rule, active = well fitted curve in the direction sought with a large enough effect; inconclusive = small, poorly fitted or top-dose-only effect, or another doubt; inactive = no such curve, though single readings can be large; an effect the other way counts as inactive or inconclusive. Unless noted, % is set by controls: 0 for no effect and ±100 for the full control effect; potency is the fitted concentration of half-maximal effect.

SMILES	AmpC inh detg	AMA1 RON2 block	Lassa entry inh	AmpC no deterg	Marburg entry inh
O=C(c1cc(-c2ccccc2)on1)N1CCCCCC1	-3%	2%	13µM*	0%	?
NC(=O)CN1CCN(C(=O)Nc2ccccc2)CC1	-11%	55%	/	22µM*	/
Cc1cccc(N2CCN(C(=O)C(NS(=O)(=O)c3cccs3)c3ccccc3)CC2)c1C (stereo not given)	?	-5%	2.6µM*	-26%	-29%
Cc1cc(C)cc(N(C(=O)c2sc(C)nc2C)C(C(=O)NCc2ccco2)c2ccccc2)c1 (stereo not given)	-6%	-3%	?	?	?
CN(C)S(=O)(=O)Oc1cccc(C(=O)Nc2ccc(Cl)cc2)c1	0%	2%	15µM*	-24%	?
Cc1cc(C)c(C(=O)/C=C/c2ccc3c(c2)OCO3)c(=O)[nH]1	3%	-18%	-22%	5%	-19%[46.1 µM]
O=C(NCc1ccccc1)C(c1ccccc1)N(Cc1ccc2c(c1)OCO2)C(=O)Cc1cccs1 (stereo not given)	-8%	-11%	13µM*	-13%	?
CC(=O)/C(C#N)=C1\NC(=O)[C@@H](Cc2ccccc2)S1	/	/	/	/	2.5µM*
Cc1cc(C)c2cc(CN(CCO)C(=O)Nc3ccc(Cl)cc3)c(=O)[nH]c2c1	4%	5%	?	66%	11µM*
COC(=O)[C@](NC(C)=O)(Nc1nc2ccc(S(C)(=O)=O)cc2s1)C(F)(F)F	/	/	/	/	0%
Cc1ccc(-c2[nH]ncc2/C=N/n2c(COc3ccccc3C)nc3ccccc3c2=O)cc1	-9%	26%	?	8.9µM*	11µM*
CCCOc1cccc([C@H]2/C(=C(/O)c3ccc(F)cc3)C(=O)C(=O)N2CCN(C)C)c1	/	/	/	/	-1%[46.1 µM]
Cc1cc(C)cc(-n2ccnc2SCC(=O)Nc2ccc(C)cc2C)c1	9%	/	?	/	/
CCOc1ccc(-c2nc3n(c(=O)c2C#N)CCCS3)cc1	-10%	-2%	7.1µM*	-15%	?
COc1ccc(N(CN2C(=O)[C@@H]3[C@@H](C2=O)[C@H]2C=C[C@@H]3C2)C(=O)c2ccco2)cc1	/	/	/	/	5%
Cc1ccccc1NC1=C/C(=N\S(=O)(=O)c2ccc(C(=O)O)cc2)c2ccccc2C1=O	?	-27%	?	-26%	8.9µM*
C=C1C(=O)OC2CC(C)C3C=CC(=O)C3(C)C(O)C12 (stereo not given)	/	-6%	1.3µM*	/	0.63µM*
CN(Cc1ccccc1)C(=O)Nc1ccc2c(c1)N(C)C(=O)c1ccccc1S2	27%	/	?	/	10µM*
COCCn1ccc2c(OCC(=O)NCc3ccccc3)cccc2c1=O	0%	17%	1.6µM*	-9%	22%
CCOc1cccc2sc(N(Cc3cccnc3)C(=O)C3CCCCC3)nc12	3%	/	-26%[46.1 µM]	/	/
COc1ccccc1NC1=CC(=O)CC(c2ccccc2)C1 (stereo not given)	-10%	20%	7.3µM*	-28%	-15%
CN(C)CCN(Cc1ccco1)C(=O)c1cc2c(s1)-c1ccccc1OC2	20%	/	/	/	?
COc1cccc(Cc2nc3ccccc3nc2SCC(=O)NCc2ccc(C)cc2)c1	18%	/	?	/	/
C#CCCCON=C1C[C@@H](O)[C@H](O)[C@H]2[C@@H]3C(=O)N(C[C@@H]4CCCO4)C(=O)[C@@H]3CC[C@H]12	/	/	-11%[14.3 µM]	/	4%[14.2 µM]
CC(=O)Nc1ccc(S(=O)(=O)N(c2cccnc2)S(=O)(=O)c2ccc(NC(C)=O)cc2)cc1	4%	11%	0.82µM*	-21%	?
SMILES	AmpC inh detg	AMA1 RON2 block	Lassa entry inh	AmpC no deterg	Marburg entry inh
CNC(=S)N(Cc1cccs1)Cc1cc2cc(OC)ccc2[nH]c1=O	?	-8%	2%	-14%	?
COc1ccc(-c2nc(-c3cccs3)no2)cc1	-2%	13%	1.8µM*	21%	?
Cc1ccc(C23CC4CC(CC(NC(=O)NCCN(C)C)(C4)C2)C3)cc1	0%	0%	?	85%	?
OCCN1CCN(C2CCC(c3ccc(F)cc3)c3ccc(F)cc32)CC1 (stereo not given)	/	-15%	?	/	4µM*
CCOC(=O)/C(=N/Nc1ccccc1)N1CCCc2ccccc21	18%	?	-1%	25µM*	?
CC(=O)OC[C@H]1O[C@H](CCON=C(C)CCN2CCCc3nc(C)c(C)cc32)C=C[C@H]1OC(C)=O	/	/	/	/	-28%[14.2 µM]
COc1ccc(CCNc2oc(/C=C/c3ccc(OC)c(OC)c3)nc2C#N)cc1	3%	/	-24%[46.1 µM]	/	9%[46.1 µM]
O=C(Nc1ccccc1F)C(Cc1ccccc1)N1Cc2ccccc2C1=O (stereo not given)	23%	/	-14%[46.1 µM]	/	/
